High-throughput results: PubChem, several laboratories
tim10-1 inh = growth inhibitors of tim10-1 mutant yeast; S. cerevisiae tim10-1 ts strain growth, BacTiter-Glo, 24 h; inhibition, % at 20 µM; 330,000 compounds, 2.2% hits;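 active means inhibition of at least 40%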;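 further: mutant grown at 25 °C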
TIM10 inh = inhibits growth of TIM10 yeast strain; S. cerevisiae TIM10 strain growth, BacTiter-Glo luminescence, 24 h; inhibition, % at 10 µM; 330,000 compounds, 1.4% hits; AID 463195;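 active means inhibition of 40% or more at the single tested concentration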;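 further: wild-type TIM10 isogenic control strain grown at permissive 25 °C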
NALP3 yeast inh = inhibitors of NALP3 inflammasome in yeast; 330,000 compounds, 0.39% hits; inhibition, % at 10 µM; Yeast reconstituted NLRP3/ASC/caspase-1, beta-gal luminescence, 24 h;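 active means inhibition of 50% or more; inactive means inhibition below 50%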
Yeast superoxide = caloric restriction mimetics inhibiting age-related superoxide in yeast; 330,000 compounds, 0.18% hits; S. cerevisiae aged cells, superoxide DHE fluorescence; hits give low values; superoxide response (% of plate mean), % at 10 µM;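 active means superoxide response under a set limit, about three screen SD below normal, cut at about 65% in these data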;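 further: yeast aged for seven days with compound at 30 °C before DHE staining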
tim23-1 inh = inhibits growth of tim23-1 mutant yeast; S. cerevisiae tim23-1 growth, BacTiter-Glo luminescence, 24 h; inhibition, % at 20 µM; 330,000 compounds, 1.3% hits; AID 463212;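 active means growth inhibition of the mutant yeast at or above 50%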;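 further: temperature-sensitive mutant grown at 25 °C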
tim10-1 confirm = tim10-1 yeast growth inhibition, confirmed | shares compounds with tim10-1 inh | S. cerevisiae tim10-1 ts strain growth, BacTiter-Glo, 24 h | inhibition, % at 20 µM | 7,400 compounds, 56% hits | AID 463213;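 active means inhibition of yeast growth at or above a set limit in either of two repeat tests at 20 µM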;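 further: tim10-1 mutant grown at permissive 25 °C to find synthetic lethal compounds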
Numbers stand for hits; i = inactive; nt = not tested or not shown. Compounds with a hit are over-represented: about 3.8% of the library has one in this group of screens.

SMILES	tim10-1 inh	TIM10 inh	NALP3 yeast inh	Yeast superoxide	tim23-1 inh	tim10-1 confirm
O=C(Nc1ccon1)c1cc2c(s1)CCCCCC2	52	i	i	i	i	40
CCOc1cc(C#N)ccc1OCC(=O)NNC(=O)CC1CCS(=O)(=O)C1 (stereo unspecified)	i	i	i	nt	i	nt
COc1ccc(/C(N)=N/OC(=O)c2ccco2)cc1	i	i	i	i	i	nt
COc1ccc(-c2noc(CCC(=O)N3CCN(c4cccc(F)c4)CC3)n2)cc1	i	i	nt	i	i	nt
COc1ccc(/C=C/C(=O)c2ccc(C(=O)/C=C/c3ccc(OC)c(OC)c3)cc2)cc1OC	i	i	i	nt	i	nt
CC[C@]1(C(=O)OC)[C@H]2C(=O)N(Cc3ccccc3)C(=O)[C@H]2[C@H]2CN=C(SCC3CC3)N21	i	i	nt	i	i	nt
Cn1nnc(NC(=S)NC(=O)c2cc(Cl)ccc2Cl)n1	40.7	i	i	i	i	i
CC(=O)Oc1ccc(/C=N/NS(=O)(=O)c2ccccc2)cc1	44	i	i	i	i	44
NC(=O)c1cccc([N+](=O)[O-])c1	i	i	i	i	i	nt
COc1ccc(-c2nc(CSCC(=O)NC3CCCc4ccccc43)c(C)o2)cc1OC (stereo unspecified)	41	i	i	i	i	i
CC(C)(C)c1ccc(OCC(=O)NNC(=S)NC(=O)c2ccco2)c(Br)c1	i	i	i	i	i	nt
O=C(Nc1cccc(NC(=O)c2ccc(-c3ccc(Br)cc3)o2)c1)c1ccccc1	i	i	i	i	i	nt
CCN(CC(=O)Nc1c(F)cccc1F)C(=O)CCCNC(=O)c1ccc(Cl)cc1	i	i	i	i	i	nt
CN1N=C(c2ccc(Cl)cc2)CC(c2ccc(Cl)cc2)C1=O (stereo unspecified)	42	i	i	i	i	i
Cc1nn(Cc2ccc(Cl)cc2Cl)c(C)c1NC(=O)c1nn(C)cc1Cl	43.9	i	i	i	i	37.7
CSCCC(N=C1NS(=O)(=O)c2ccccc21)C(=O)N1CCCC(C(N)=O)C1 (stereo unspecified)	i	i	i	i	i	nt
O=C(Nc1ccccc1F)c1ccc2c(c1)CCN2S(=O)(=O)c1ccccc1	40	i	i	i	i	i
CCc1cccc(C)c1NC(=S)NCCc1c(C)[nH]c2ccc(C)cc12	41	i	i	i	i	i
CSc1nsc(/C=C/Nc2ccc(F)cc2F)c1C#N	46	i	i	i	i	41
Cc1nnc(SCc2ccc3c(c2)OCO3)s1	i	i	i	i	i	nt
CCN(CC)CCN(C(=O)c1ccc2ccccc2c1)c1nc2ccc(OC)cc2s1	49	i	i	i	i	i
FC(F)(F)c1ccccc1CNCc1ccc2c(c1)OCO2	i	i	i	i	i	nt
CCOc1ccc(-c2csc3ncn(-c4ccc(OC)cc4)c(=O)c23)cc1	i	i	i	i	i	nt
CCC(=O)c1ccc(OCC(=O)OCC(=O)N2c3ccccc3CC2C)cc1 (stereo unspecified)	41	i	i	i	i	35
COc1cc(NC(=O)c2ccccc2F)c(OC)cc1NC(=O)CN1CCOCC1	43	i	i	i	i	i
SMILES	tim10-1 inh	TIM10 inh	NALP3 yeast inh	Yeast superoxide	tim23-1 inh	tim10-1 confirm
COc1ccccc1N1CCN(S(=O)(=O)c2ccc3c(c2)NC(=O)C(C)S3)CC1 (stereo unspecified)	42.7	i	i	i	i	i
O=C(C1CC(=O)N(c2ccc3c(c2)OCCO3)C1)N1CCN(Cc2ccccc2F)CC1 (stereo unspecified)	i	i	i	i	i	nt
Nc1cc(N2CCCCC2)c(Cl)cc1[N+](=O)[O-]	i	i	i	i	i	nt
COc1cccc(N2CCN(S(=O)(=O)c3ccc4ccccc4c3)CC2)c1	i	i	i	nt	i	nt
C=C1/C(=C\C=C2/CCC[C@]3(C)[C@@H]([C@H](C)/C=C/[C@@H](O)C4CC4)CC[C@@H]23)C[C@@H](O)C[C@@H]1O	44	i	i	i	i	i
COc1cc(-c2nc3cc(C)ccn3c2NC2CCCCC2)ccc1-c1ccc(C(C)=O)cc1	40.4	i	i	i	i	i
CCN1CCOC(CC(=O)Nc2cccc([N+](=O)[O-])c2)C1=O (stereo unspecified)	i	i	i	i	i	nt
O=C(COC(=O)c1cc(Cl)ccc1[N+](=O)[O-])Nc1cccc2ccccc12	47	i	i	i	i	34
Cc1noc(C)c1CNCc1ccccc1	42.1	i	i	i	i	i
COc1cccc(C(=O)NN/C(C)=C/C(=O)C(F)(F)C(F)(F)C(F)(F)F)c1	i	i	i	i	i	nt
Cc1ccc(N2CSC3=C(C#N)C(c4cccs4)CC(=O)N3C2)cc1 (stereo unspecified)	40.2	i	i	i	i	i
CC(=O)[C@H]1[C@H](c2cccc(Cl)c2)C(C#N)(C#N)[C@@H]2c3ccccc3C=CN21	48	i	i	i	i	i
C#CCN(CC=C)C(=O)CCc1nnc(COc2ccccc2)o1	i	i	i	i	i	nt
COc1ccc(S(=O)(=O)N2CCC(C(=O)N3CCc4ccccc4C3)CC2)cc1	i	i	i	i	i	nt
O=C(c1ccc(Br)cc1)N1CCC2(CC1)NCCc1[nH]cnc12	i	i	i	i	i	nt
CCc1ccccc1NC(=O)CNC(=O)c1ccc(-n2cncn2)c([N+](=O)[O-])c1	i	i	i	i	i	nt
CCN(CC)C(=O)c1ccccc1NC(=O)CN1C(=O)c2ccccc2C1=O	i	i	i	i	i	nt
O=[N+]([O-])c1ccc(N2CCN(c3ccccc3)CC2)nc1	i	i	i	i	i	nt
COc1ccc(-c2cc(C)no2)cc1S(=O)(=O)N1CCOc2ccc(C)cc21	i	i	i	i	i	nt
CC(OC(=O)c1ccc([N+](=O)[O-])s1)C(=O)NC1CCCCC1C (stereo unspecified)	46.8	i	i	i	i	38.9
CC(C)Oc1ccc(C(=O)Nc2nc3ccccc3[nH]2)cc1	i	i	i	i	i	nt
O=C(Nc1cccc(F)c1)N1CCN(C(=O)c2ccco2)CC1	i	i	i	i	i	nt
Cc1ccc(NC(=O)c2cc3c(s2)CCCC3)cc1S(=O)(=O)Nc1ccccc1Cl	i	i	i	i	i	nt
O=C1CN(C(=O)/C=C/c2ccccc2F)c2ccccc2N1	i	i	i	i	i	nt
O=C1CCCCC1Sc1nnc(Cc2cccs2)n1CCc1ccccc1 (stereo unspecified)	45.0	i	i	i	i	i
SMILES	tim10-1 inh	TIM10 inh	NALP3 yeast inh	Yeast superoxide	tim23-1 inh	tim10-1 confirm
Cc1nc(N2CCN(c3ccccn3)CC2)c2c(C)c(C(=O)Nc3c(F)cc(F)cc3Br)sc2n1	40	i	i	i	i	i
CC1CC(=O)N(CC(=O)NCc2ccc(F)cc2)c2ccccc2S1(=O)=O (stereo unspecified)	i	i	i	i	i	nt
O=C1CN(C(=O)c2c(F)cccc2F)C(c2ccc(F)cc2)c2cc(Br)ccc2N1 (stereo unspecified)	41.2	i	i	i	i	29.5
Cc1csc(-c2coc3cc(O)cc(C)c3c2=O)n1	43.2	i	i	i	i	i
O=C1CCCN1CCC12CC3CC(CC(C3)C1)C2	41	i	i	i	i	i
COc1ccc(/C=C/C(=O)c2oc3ccc(F)cc3c2C)cc1	40.9	i	i	i	i	31.4
CC(=O)Nc1ccc(-c2csc(Nc3ccccn3)n2)cc1	62.5	i	i	i	i	i
COc1ccccc1C(=O)NC(CCSC)C(=O)NNC(=O)c1ccc(F)cc1 (stereo unspecified)	i	i	i	i	i	nt
CC(=O)Oc1ccc2c(=O)c(-c3ccccc3)coc2c1	42	i	i	i	i	32
